PubChem BioAssay AID774 (SRMLSC, 2007)
Hit rate of the full screen: of about 65,000 compounds, about 15 (0.02%) were called active.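 The calls were made as follows: active = single-dose screening hits from any of four coupled enzyme assays that gave an IC50 when retested across doses; inconclusive = no clear call, values can overlap the other calls; inactive = the rest.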 Only a sample is shown.

Assay: inhibitors of PK/LDH coupling enzymes, profiling panel, artefact control, biochemical, MLSMR library (AID 774);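 also: the DPM-DC format reads NADH fluorescence rather than 340 nm absorbance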
Conditions: coupled PK/LDH NADH assays, four targets; at 10 µM; stronger effect = higher value

inhibition, inactive:
COc1cc(OC)cc(C(=O)Nc2ccc(-c3nc4ccccc4o3)c(O)c2)c1 9%
CC1(C)C(=O)Nc2ccccc2N1C(=O)COC(=O)Cn1cnc2ccccc2c1=O 11%
CC1CCCCC1NC(=O)CCS(=O)(=O)c1cccc2nonc12 (configuration not stated) 2%
c1csc(CN2CCN(Cc3cccs3)C2c2cccs2)c1 5%
O=C(CSc1nnc(Cc2ccccc2)n1-c1ccccc1)N1CCOCC1 5%
CCc1c(O)nc(SCC(=O)N2CCCCC2)n(-c2ccccc2C)c1=O 11%
O=C(NC1CCN(Cc2ccccc2)CC1)c1ccccc1F 1%
Cc1ccc(NC(=O)c2cc(-c3ccc(C)o3)nc3ccccc23)nc1 5%
CCOC(=O)C1CCN(C(=O)Cc2c(C(=O)O)[nH]c3ccccc23)CC1 1%
Cc1ccn2cc(C(=O)NC3CCN(Cc4ccccc4)CC3)nc2c1 4%
CC1Cc2ccccc2N1C(=O)CSc1nc2ccccc2o1 (configuration not stated) 4%
COC(=O)CN(c1cccc(C(C)=O)c1)S(C)(=O)=O 6%
C[N+](C)(C)CCOP(=O)([O-])OC[C@H](O)CO 2%
COc1ccc(OC)c(C(=O)c2coc3ccc(OC)cc23)c1 0%
Cc1cc(C)nc(NC2=NCC(=O)N2c2ccc(Cl)cc2)n1 2%
Nc1ccc(-n2nncc2-c2ccco2)cc1 3%
CCOC(=O)CSc1nnc(CNC(=O)c2ccco2)n1-c1ccc(F)cc1 5%
CCOC(=O)C1C(=O)NC(N2CCN(c3ccccc3)CC2)=NC1c1ccco1 (configuration not stated) 7%
O=C(O)C1CCCN1S(=O)(=O)c1ccc2c(c1)CCC2 (configuration not stated) 8%
CNC(=O)n1ccc(C(=O)N2CCCCC2)n1 2%
Cc1ccc(-c2ccc(=O)n(CC(=O)NCCCN3CCCCC3)n2)cc1 8%
CN(Cc1ccccc1)c1nc2c(c(=O)[nH]c(=O)n2C)n1CCSc1nc2ccccc2[nH]1 4%
COC(=O)C(C)N(C#N)c1nc(C)nc(C)n1 (configuration not stated) 9%
CCOc1ccc(NC(=O)Nc2ccc(N(C)C(C)=O)cc2)cc1 4%
CC(c1ccco1)N(C(=O)c1ccc(S(=O)(=O)N2CCCCC2)cc1)c1ccccn1 (configuration not stated) 1%
Cc1ccc(-c2nc(COC(=O)c3c(C)noc3C)cs2)cc1 7%
COc1ccc(OCc2cccc(C(=O)N3CCCC3)c2)cc1 9%
CCOC(=O)N1CCN(C(=O)c2ccc(CN(c3ccc(C)c(C)c3)S(C)(=O)=O)cc2)CC1 2%
CCOC(=O)N1CCN(C(=O)COc2ccc(Br)cc2)CC1 5%
COc1ccccc1C(=O)N1CCN=C1SCc1cccnc1 2%
Cn1c(=O)[nH]c(=O)c2c1nc(CN(Cc1ccccc1)Cc1ccccc1)n2CCN1CCOCC1 0%
CCOC(=O)c1nnn(-c2nc(OC)nc(N(C)C)n2)c1-c1ccccc1 6%
O=C(CSc1nc2ccccc2o1)N1CCN(c2ccc(Cl)cc2)CC1 3%
CCOC(=O)N1CCN(C(=O)CN(C2CCCCC2)S(C)(=O)=O)CC1 3%
O=C(C1CCN(CC2CCCCC2)CC1)N1CCCC1 17%
O=C(CS(=O)(=O)c1cn(Cc2ccc(Cl)cc2)c2ccccc12)N1CCOCC1 1%
CC1CN(c2cc(=O)n(-c3cccc(Br)c3)c(=O)[nH]2)CC(C)O1 (configuration not stated) 2%
OC(COc1cccc(OCC(O)CN2CCCC2)c1)CN1CCCC1 (configuration not stated) 3%
COc1ccc(C2CC(c3ccc(C)cc3)Nc3nc(N)nn32)cc1 (configuration not stated) 1%
CCOc1ccc(-c2nnn(CC(=O)N3CCN(c4ccc(F)cc4)CC3)n2)cc1OCC 1%
COc1ccccc1Cc1nc(-c2ccc(C)cc2)no1 1%
Cc1cc(=O)[nH]c(=S)[nH]1 0%
COc1ccccc1C1/C(=C(/O)c2ccc(OC(C)C)cc2)C(=O)C(=O)N1c1cc(C)on1 (configuration not stated) 5%
OCCCNC(c1ccccc1)c1ccc(O)cc1 (configuration not stated) 6%
Cc1cc(C(F)(F)F)nn1CC(=O)N1CCCC1 2%
CCOC(=O)Cn1c(SC)nc2sc3c(c2c1=O)CC(C)(C)OC3 4%
COCCNC(=O)c1ccccc1-c1nc(-c2ccccc2Cl)no1 4%
Cc1nc(CNS(=O)(=O)c2cccnc2)cs1 5%
Cc1cc(C)nc(N(C#N)CC(=O)Nc2ccccc2)n1 7%
COc1ccc(-c2noc(CN(C)S(=O)(=O)c3ccc(C)cc3)n2)cc1 6%
CN1CCN(S(=O)(=O)c2ccc(NC(=O)c3ccco3)cc2)CC1 2%
CCOc1ccc(CN(Cc2ccco2)C(c2cccs2)c2nnnn2C(C)(C)C)cc1 (configuration not stated) 1%
CCOC(=O)c1ccc(N2C(=O)CC(N3CC(C)OC(C)C3)C2=O)cc1 (configuration not stated) 3%
CC(=O)Nc1ccc(S(=O)(=O)N2CCN(C3CCCCCCC3)CC2)cc1 6%
CC(C)(C)c1ccc(C(=O)NCCC(=O)NCc2ccco2)cc1 6%
CCSC1(SCC)N=C(N)C2(C#N)C(c3ccccc3)NC(C)=CC12C#N (configuration not stated) 1%
COc1ccccc1-n1nnnc1S(=O)(=O)Cc1ccc(Cl)cc1 5%
Cc1noc(C)c1S(=O)(=O)N(CC(=O)Nc1ccc2c(c1)OCCO2)c1ccc(C(C)C)cc1 8%
CCCCOC(=O)c1[nH]c(C)c(C(=O)OC)c1C 1%
CC(Oc1ccc(Cl)cc1)C(=O)Nc1ncccn1 (configuration not stated) 5%
Cc1noc(C)c1CSc1nc2cc(S(=O)(=O)N3CCOCC3)ccc2o1 4%
O=C1CCC(=O)N1CCOP1(=O)COc2ccccc2OC1 4%
O=C(NCc1ccc2c(c1)OCO2)c1cc2c(s1)CS(=O)(=O)C2 6%
CCCOP(=O)(c1ccc(N(C)C)cc1)C(O)c1cc(OC)c(OC)c(OC)c1 (configuration not stated) 2%
CSc1nc(C)nc2c1c(=O)n(C)c(=O)n2C 5%
Cc1nc(NCc2ccccc2)c(C(N)=O)c2c1COC(C)(C)C2 11%
CCN(CC)CCNC(=O)C1c2ccccc2C(=O)N(C)C1c1cn(C)c2ccccc12 (configuration not stated) 6%
CCOc1cc(C(=O)N2CCc3cc(OC)c(OC)cc3C2)ccc1OC(F)F 7%
Cc1cc(N2CCCC2)n2nc(C)c(-c3ccccc3)c2n1 8%
CSCCC(NC(N)=O)C(=O)N(C)CC(=O)Nc1ccc(C)cc1 (configuration not stated) 8%
CC(NCCO)C(=O)C12CC3CC(CC(C3)C1)C2 (configuration not stated) 4%
O=P(O)(CP(=O)(c1ccccc1)c1ccccc1)c1ccccc1 6%
COC(=O)c1cc(NC(=O)CN2CCC(C(N)=O)(N3CCCCC3)CC2)cc(C(=O)OC)c1 4%
ON=C1/C(=N\O)CC2(C/C1=N/O)OCCO2 2%
CCc1ccccc1NC(=O)CSc1nnc([C@@H](NC(=O)OC(C)(C)C)C(C)CC)o1 (some centres not stated) 5%
COc1ccc(-n2ncc3c(N4CCc5ccccc54)ncnc32)cc1 6%
CCOc1ccc(S(=O)(=O)N(CC(=O)O)c2ccccc2)cc1 1%
CCOc1cccc(NC(=O)CC#N)c1 6%
COC(=O)c1sccc1NC(=O)c1csc2c1CCCC2 5%
CCOC(=O)CNC(=O)CSc1nnc(COc2ccc(Cl)cc2)n1CC 8%
N#Cc1ccc(OCCN2C(=O)NC3(CCSC3)C2=O)cc1 (configuration not stated) 14%
CS(=O)(=O)N(Cc1nc2sc3c(c2c(=O)[nH]1)CCCC3)C1CCCCC1 3%
CCn1nc(NC(=O)c2ccco2)c2cc3ccc(C)cc3nc21 9%
N#CC(C(=O)c1ccc(S(=O)(=O)N2CCCCCC2)cc1)c1nc2ccccc2[nH]1 (configuration not stated) 8%
CC(=O)N(Cc1cccs1)C1CCOC(C)(C)C1 (configuration not stated) 5%
CCn1c(NCCc2ccc(OC)c(OC)c2)nc2c1c(=O)n(C)c(=O)n2C 7%
Nc1nc(SCCOc2ccccc2)n[nH]1 1%
N#C/C=C\Oc1ccc(Cl)cc1N 7%
Cc1nnc(NC(=O)CSc2nccn2-c2cccc(C)c2C)s1 5%
O=C(NCc1ccco1)c1cc2sccc2n1Cc1ccc(F)cc1 5%
CCOc1ccc(-c2cn(S(=O)(=O)c3cccc4nsnc34)nc2N)cc1 5%
O=C(CCn1c(=O)[nH]c2ccccc2c1=O)NCCCN1CCN(c2cccc(Cl)c2)CC1 1%
CC1=CC(C)(C)N(C(=O)CSc2nccn2C)c2cc(C)ccc21 0%
O=C(O)CCSc1nnc(-c2ccccc2)n1-c1ccccc1 4%
CSc1nnc(CNC(=O)c2ccccc2)n1-c1ccc(F)cc1 0%
CC(NC(=O)Nc1ccccc1)c1ccccc1 (configuration not stated) 10%
CC(=O)c1cc(C#N)c(SCC(=O)C(C)(C)C)nc1C 1%
COc1cccc(NC(=O)Nc2nnc(N3CCCCC3C)s2)c1 (configuration not stated) 7%
CCCn1cc(SCC(N)=O)c2ccccc21 1%
COc1ccc(S(=O)(=O)N2CCC(C(=O)N3CCc4ccccc4C3)CC2)cc1OC 2%
CCOC(=O)N1CCC(O)(c2cc(C)c(C)cc2C)CC1 3%
O=C(CNS(=O)(=O)c1ccc(Br)s1)NCc1ccc2c(c1)OCO2 5%
